Six compounds from the supplement of paper PMC10811239 can be followed below.

SMILES strings stand for the structures.

What all share (test): bioluminescence (viable cell) signal fold change after vs before treatment, normalised to DMSO (ratio); higher = more tumour cell growth / less inhibition
What all share (details): 10 µM; treatment time 6 days

Test [1] has as its system LEGO organoid PT (PTEN-/-; TP53-/-). The procedure: (§1)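 Luc2-labelled iPSC-derived glioblastoma-like organoids (LEGOs, genotypes PT = PTEN-/-;TP53-/-, PTCC = plus CDKN2A/B-/-, PTN = plus NF1-/-) were treated with 10 uM drug for 6 days (applied every other day) at 37 C. Bioluminescence imaging was done before treatment and 2 days after the last dose. BLI signals were normalised to the DMSO control on the same day and then to the pre-treatment signal (N=3).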

Test [2] concerns LEGO organoid PTCC (PTEN-/-; TP53-/-; CDKN2A-/-; CDKN2B-/-). The procedure:
as §1

Test [3] deals with LEGO organoid PTN (PTEN-/-; TP53-/-; NF1-/-). The procedure:
as §1

Turning to `CCc1cc2c(cc1N1CCC(N3CCOCC3)CC1)C(C)(C)c1[nH]c3cc(C#N)ccc3c1C2=O` [Alectinib], the results for the bioluminescence in test [1], in test [2] and in test [3] were 1.13, 2.57 and 0.961, respectively.
For `COc1cc2ncnc(Nc3ccc(F)c(Cl)c3)c2cc1NC(=O)/C=C/CN1CCCCC1` [Dacomitinib], in that order: 0.37, 0.0502 and 0.
For `CN=C(NC#N)NCCSCc1nc[nH]c1C` [Cimetidine], in that order: 1.14, 2.25 and 1.65.
For `NNC(=O)c1ccncc1` [Isoniazid], in that order: 0.807, 0.847 and 1.06.
Take `Nc1[nH]c(=O)ncc1F` [Fluorocytosine]: the bioluminescence in test [1] is 2.51; in test [2], 1.01; in test [3] it was 1.26.
On the same counts, the results for `Cl.OC(CCN1CCCCC1)(c1ccccc1)C1CCCCC1` (racemic) [DL-trihexyphenidyl hydrochloride] are 1.67, 0.966 and 0.496.
